Shown are actives, neighbours in structure and some others; about 12% of the full set was active somewhere.
Sfp PPTase inh: qHTS Assay for Inhibitors of Bacillus subtilis Sfp phosphopantetheinyl transferase (PPTase); Potency, µM, for the others: largest response in the series, negative = inhibition, most hits filed as inhibitors; AID 1490, 2009; actives 3.5% (n = 310,000); Biochemical Sfp PPTase activity, qHTS; 4'-phosphopantetheinyl transferase ffp (Bacillus subtilis), Q9F4F7;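 further: the enzyme is Sfp with the accession as filed and its product quenches rhodamine fluorescence; 0% = enzyme reaction without inhibitor and -100% = no enzyme wells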
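Fluorescence-quenching assay with 15 nM Sfp, 5 uM rhodamine-CoA and 12.5 uM BHQ-2-labelled ybbR peptide in pH 7.6 Hepes/MgCl2 buffer. Enzyme was pre-incubated with compound for 15 min at room temperature. Rate was taken from the 30-min fluorescence change (525/598 nm).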
JMJD2A Tudor inh: qHTS Assay for Inhibitors of JMJD2A-Tudor Domain; Lysine-specific demethylase 4A (Homo sapiens), O75164; AlphaScreen JMJD2A-Tudor / H3K4me3 peptide binding; Potency, µM (series often up to 114 µM), inactives show top-dose activity change, negative = inhibition, usual class: inhibitors; actives 4.4% (n = 390,000); further: on the % scale 0 is the no-effect control and ±100 the full control effect; nearly all actives have a fitted effect of over 50% in size
HP1b binding inh: HTS for Inhibitors of HP1-beta Chromodomain Interactions with Methylated Histone Tails | actives 0.56% (n = 390,000) | AlphaScreen HP1-beta / biotin-H3K9me3 peptide binding | Potency, µM (top dose mostly 114 µM), without a hit: at the top dose activity change, negative = inhibition, actives largely listed as inhibitors; further: nearly all actives have a fitted effect of over 70% in size
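AlphaScreen: HP1-beta (50 nM) preformed 30 min with biotin-H3(1-18)K9me3 peptide (50 nM) in PBS pH 7.4, 0.01% Tween-20. Compound added for 30 min at RT, then streptavidin donor/nickel chelate acceptor beads (10 ug/mL) for 30 min.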
TDP1 inh: qHTS Assay for Inhibitors of Tyrosyl-DNA Phosphodiesterase (TDP1); Tyrosyl-DNA phosphodiesterase 1 (Homo sapiens), Q9NUW8; recombinant TDP1, AlphaScreen DNA substrate cleavage; Potency, µM (titrated, usually from 130 µM), without a hit: at the highest dose activity change, negative = inhibition, actives largely listed as inhibitors; actives 0.28% (n = 350,000); AID 485290, 2010; further: on the % scale 0 is the no-effect control and ±100 the full control effect; nearly all actives have a fitted effect of over 40% in size
Target sequence (Q9NUW8 whole entry, looked up): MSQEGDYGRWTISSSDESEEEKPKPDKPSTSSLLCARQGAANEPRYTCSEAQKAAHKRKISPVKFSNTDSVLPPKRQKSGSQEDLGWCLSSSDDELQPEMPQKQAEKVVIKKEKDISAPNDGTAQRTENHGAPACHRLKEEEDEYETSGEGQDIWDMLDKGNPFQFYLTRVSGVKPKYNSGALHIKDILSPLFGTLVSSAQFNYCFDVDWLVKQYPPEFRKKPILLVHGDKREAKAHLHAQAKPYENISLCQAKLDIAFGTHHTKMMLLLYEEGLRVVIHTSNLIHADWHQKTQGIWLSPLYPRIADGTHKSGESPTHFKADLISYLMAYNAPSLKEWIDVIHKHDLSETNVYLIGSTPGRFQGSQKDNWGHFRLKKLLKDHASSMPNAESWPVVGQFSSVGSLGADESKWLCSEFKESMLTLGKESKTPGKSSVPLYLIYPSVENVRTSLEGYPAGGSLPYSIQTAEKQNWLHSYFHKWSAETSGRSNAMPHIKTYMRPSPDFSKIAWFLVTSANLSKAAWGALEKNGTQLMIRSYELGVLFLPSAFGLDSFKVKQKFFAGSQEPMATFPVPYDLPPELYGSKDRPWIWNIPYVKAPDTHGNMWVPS
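Recombinant human Tdp1 (E. coli-expressed, 1 nM final) preincubated with compounds 15 min at room temperature, then 5'-biotin/3'-phosphotyrosine-FITC DNA substrate (15 nM final) added for 5 min. AlphaScreen beads (10 ug/ml final) added 10 min; cleavage lowers signal.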
BAZ2B block: qHTS Assay for Inhibitors of BAZ2B | Bromodomain adjacent to zinc finger domain protein 2B (Homo sapiens), Q9UIF8 | Potency, µM (top dose mostly 114 µM), for the others: at the highest dose activity change, negative = inhibition, most hits filed as inhibitors | AID 504333, 2011 | actives 4.4% (n = 360,000) | AlphaScreen BAZ2B-H3K14Ac peptide displacement; further: on the % scale 0 is the no-effect control and ±100 the full control effect; nearly all actives have a fitted effect of over 60% in size
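Protein-peptide AlphaScreen: BAZ2B 50 nM, b-H3K14Ac 50 nM, 1x PBS pH 7.4 + 0.01% Tween-20. Preincubation 30 min RT; cpd 30 min RT (top 110 uM); beads 20 min RT, light-protected.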
G9a inh: qHTS Assay for Inhibitors of Histone Lysine Methyltransferase G9a | Histone-lysine N-methyltransferase EHMT2 (Homo sapiens), Q96KQ7 | G9a H3K9 monomethylation, AlphaScreen, 2 h | Potency, µM (doses to about 102 µM), for the others: at the top dose activity, negative = inhibition, most hits filed as inhibitors | actives 8.8% (n = 350,000) | AID 504332, 2011; further: on the % scale 0 is the no-effect control and ±100 the full control effect; nearly all actives have a fitted effect of over 75% in size
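AlphaScreen detection with an anti-monomethyl H3K9 antibody quantified product after a 2 h room-temperature reaction containing 500 nM biotinylated H3K9 peptide, 20 µM SAM and 20 nM enzyme, which had been preincubated 15 min with compound.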
* marks the source's active call; other numbers are inactive results; ? = inconclusive; · = no result shown; [ ] = another dose, or the depositor's remark. The call rests on the fitted dose curve; in most records, active means well fitted curve in the direction sought with a large enough effect; inconclusive means small, poorly fitted or top-dose-only effect, or another doubt; inactive means no such curve, though single readings can be large; an effect the other way counts as inactive or inconclusive. Potency means the concentration at half of the fitted maximal effect.

SMILES | Sfp PPTase inh | JMJD2A Tudor inh | HP1b binding inh | TDP1 inh | BAZ2B block | G9a inh
CC(c1ccccc1)n1c(Cn2ncc3ccccc3c2=O)n[nH]c1=S (stereo not given) | -2% | 32µM* | 53% | -3% | -25% | 3.5µM*
CCOC(=O)c1cc(C(C)(C)C)nc(SC)c1C#N | -3% | 117% | 184% | -6% | 130% | 478%
C#CCOCCOCCOCCNc1nc(N2CCOCC2)nc(N2CCN(C(=O)[C@H](Cc3cc4ccccc4[nH]3)n3cc([C@@H](N)Cc4ccc(O)cc4)nn3)CC2)n1 | 16% | ? | -7% | 8% | ? | ?
O=C(CSc1nnc(CNC(=O)c2ccco2)o1)c1ccccc1 | 71µM* | -6% | 38% | 1% | -1% | -49%
CCOc1ccc(C(=O)COC(=O)Cc2n[nH]c(=O)c3ccccc23)cc1 | · | -2% | 21% | · | 9% | -37%
CC(=O)NC1C(=O)N=C(SCC(=O)NCc2ccccc2)NC1=O (stereo not given) | -23% | -10% | 14% | 25µM* | -1% | ?
O=C(CSc1ccccn1)Nc1ccc(N2CCOCC2)cc1 | 0% | ? | -35% | 6% | -25% | 32µM*
CC1CC(C)CN(C(=O)c2ccc(-c3ccc([N+](=O)[O-])cc3)o2)C1 (stereo not given) | · | 45µM* | ? | 12% | 35µM* | 11µM*
O=C(CCn1c(=O)oc2ccccc21)n1c(=O)oc2ccccc21 | -3% | -11% | 34% | -2% | -35% | 79µM*
COc1ccc(CNCCC(c2ccccc2)c2ccc3c(c2)OCO3)cc1 (stereo not given) | 35µM* | -31% | 16% | 10% | ? | 20µM*
Cc1cccc(Nc2nnc(SCC(O)=C(C#N)c3nc4ccccc4[nH]3)s2)c1 | · | -12% | 10% | · | · | ·
O=C(CSc1nc2ccccc2n1S(=O)(=O)c1ccccc1)N1CCCCC1 | 7% | 0% | 42% | 5% | -6%[57.1 µM] | 71µM*
O=C(NC1CCCCC1)c1cc(S(=O)(=O)N2CCCCC2)ccc1N1CCOCC1 | · | -10% | 25% | 1% | -1% | -10%[12.7 µM]
CCCN(CCC)C(=O)/C=C/c1cccc([N+](=O)[O-])c1 | -2% | -12% | 14% | 3% | -22% | 11%
COc1ccc(-c2ccc(C)cc2)cc1C1C2C=CCC(C)C2C(=O)N1Cc1ccccc1 (stereo not given) | -4% | -17% | 26% | -4% | · | ·
c1ccc(CNc2ncnc3c2oc2ccccc23)nc1 | -9% | -21% | 5% | 5% | 5% | ·
CCOC(=O)c1sc(Nc2nc(C)cc(C)n2)nc1C | ? | -14% | 40% | 4% | -3% | 28%[59 µM]
O=C(NCCc1ccccc1)c1nnc(CS(=O)(=O)c2ccccc2)o1 | 25% | -13% | 24% | · | 6% | 1%
Cc1ccc(NC2=NC(c3ccc(F)cc3)n3c(nc(C)cc3=O)N2)cc1 (stereo not given) | 11% | -17% | 1% | · | -2% | -5%
COc1ccc(CCNCC(=O)Nc2ccccc2C(F)(F)F)cc1 | -12% | 3.2µM* | ? | 5% | 50µM* | 2.5µM*
CCOc1ccc(OCCCCN2CCCC2)cc1 | ? | 45µM* | -16% | -2% | ? | ?
Cc1ccccc1NC(=S)c1ccc2ccccc2n1 | 28µM* | -14% | 37% | 10% | 10µM* | 11µM*
CCn1cc2nc(SCC(=O)Nc3ccc(OC)c(OC)c3)n(Cc3ccc(Cl)cc3)c(=O)c2n1 | · | -9% | 26% | 6% | -11% | -1%[59 µM]
Cc1cc(=O)oc2cc(OCC(=O)N3CCOCC3)ccc12 | 32µM* | 79µM* | -42% | -2% | -5% | 7.1µM*
Cc1ccc(S(=O)(=O)N2CCN(C3CC(=O)N(c4ccc(F)cc4)C3=O)CC2)cc1C (stereo not given) | · | -25% | 28% | 1% | · | ·
SMILES | Sfp PPTase inh | JMJD2A Tudor inh | HP1b binding inh | TDP1 inh | BAZ2B block | G9a inh
COC(=O)C1=C(C)N(C)C(C)=C(C(=O)OC)C1c1ccccc1C | -7% | -3% | 23% | -1% | -2% | -6%
COC(=O)c1sccc1NC(=S)Nc1ccc(F)cc1F | -12% | -9% | 28% | 6% | -22% | ?
O=C(CNC(=O)c1ccc(Cl)cc1Cl)OCc1ccccc1 | · | 26% | 55% | -9% | 0% | 2%
CC(C)(C)c1c(Cl)c(O)c(-c2ccccc2)c(=O)n1-c1ccccc1 | -6% | 50µM* | ? | 1% | 18µM* | ·
O=C(COc1ccc(Cl)cc1)NNC(=O)C(=O)NC1CCCCC1 | -21% | -10% | 24% | 1% | -7% | ·
CCOC(=O)C1CCN(S(=O)(=O)c2ccc3[nH]c(=O)c(=O)[nH]c3c2)CC1 | 14% | -2% | 16% | -2% | -8% | -2%
CC(C)(C)C1CCC(=NNC(=O)C(=O)NCc2ccco2)CC1 (stereo not given) | 3% | -15% | 25% | 2% | ? | 20µM*
CC(=O)N1CCN(CCN=CC2=C(O)CC(c3ccc(Cl)cc3)CC2=O)CC1 (stereo not given) | 6% | -12% | 50% | 6% | -6% | 50µM*
CSc1cccc(NC(=O)Cn2c(=O)n(Cc3ccccc3)c(=O)c3sc4ccccc4c32)c1 | · | 4% | 35% | -1% | 2% | 13%[59 µM]
COc1ccccc1Nc1nc(-c2sc(NC(=O)c3ccccc3)nc2C)cs1 | 1% | ? | -2% | 6% | -38% | ?
Cc1ccc(/C=N/n2c(-c3ccc(Cl)cc3)n[nH]c2=S)o1 | -5% | ? | 35% | -1% | -11% | ·
Cc1sc(N)nc1-c1ccc2c(c1)OCCO2 | 79µM* | -26% | 1% | 7% | -5% | 35µM*
COc1ccc(CN(CCc2ccccc2)Cc2ccccc2)cc1OC | -36% | 10µM* | ? | · | 79µM* | ?
Cc1ccc2[nH]c(C)c(CCNC(=O)c3c(N)no[n+]3[O-])c2c1 | -7% | 50µM* | 71µM* | 3% | ? | ?
COCCn1c(SC(C)C(=O)NCC2CCCO2)nc2sc3c(c2c1=O)CCC3 (stereo not given) | · | ? | 22% | · | ? | ?
COc1cc(/C=C2/C(=O)N(c3cccc(Br)c3)N=C2C)cc(OC)c1O | ? | 28µM* | 28µM* | · | 10µM* | 10µM*
O=S(=O)(c1ccccc1)N1N=C(c2ccc(Cl)cc2)CC1c1ccco1 (stereo not given) | · | -26% | 16% | 1% | 0% | 45µM*

High-throughput results (PubChem BioAssay)
